Measles CPE: protection of cells from measles virus | Measles virus-infected cells, CPE protection, absorbance | protection (pct of control), % at 4 µM | actives 1.5% (n = 140,000); in the data active = protection mostly above about 24%, no sharp cut-off; inactive = mostly below about 26%
cytoskel mod: modifiers of cytoskeleton assembly. HUVEC TNFa F-actin phalloidin imaging, high content. inhibition, % at 2 µM. actives 0.18% (n = 91,000);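 active = inhibition above the batch mean plus 3 SD and confirmed as a hit by visual image inspection, cut at about 30% in these data, passing the limit was not always enough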
* = called active by the depositor. A selection: hits, their analogues and other compounds. The true share with any hit is near 1.5%.

What do the screens show for `CC(C)Nc1nc(NC(C)C)nc(NS(=O)(=O)c2ccc(N)cc2)n1`?
Measles CPE: 30*; cytoskel mod: -26

How did CCOC(=O)C(CC)Sc1nnc(COc2ccc(C)cc2)n1-c1ccccc1 (stereo unspecified) do in these assays?
Measles CPE: 28*; cytoskel mod: -8

Results for COc1cc(C(Nc2ccccn2)c2ccc3ccc(C)nc3c2O)cc(OC)c1O (stereo unspecified) ?
Measles CPE: 41*; cytoskel mod: -15

What do the screens show for `COc1cccc(NC(=O)COC(=O)CNS(=O)(=O)c2c(F)cccc2F)c1`?
Measles CPE: 11

Results for CCNc1nc(NC(C)C)nc(NS(=O)(=O)c2ccc(N)cc2)n1 ?
Measles CPE: 19

How did COC(=O)NNC(=O)Cc1cccc2ccccc12 do in these assays?
Measles CPE: 19

Results for O=C(O)CCC(=O)NNc1ccccc1[N+](=O)[O-] ?
Measles CPE: 14

How did Nn1cc(-c2ccccc2)nc1SCC(=O)N1CCN(S(=O)(=O)c2ccc3ccccc3c2)CC1 do in these assays?
Measles CPE: 23; cytoskel mod: 6

Results for Cc1cccc(OCC(=O)NC(=S)Nc2ccc(S(=O)(=O)NC3CCCCC3)cc2)c1 ?
Measles CPE: 5; cytoskel mod: -6

What do the screens show for `CCOC(=O)C1=C(C)N(CCO)C(=O)NC1c1ccccc1` (stereo unspecified)?
Measles CPE: 10

Results for O=C(c1ccc(S(=O)(=O)N2CCCCC2)cc1)N1CCN(c2ccccc2)CC1 ?
Measles CPE: 18; cytoskel mod: -9

Results for NC(=O)c1ccc(NC(=O)COC(=O)CC(NC(=O)c2ccccc2Cl)c2ccccc2)cc1 (stereo unspecified) ?
Measles CPE: 5

How did O=C(O)c1cccc(Nc2nc(-c3cccnc3)nc3ccccc23)c1 do in these assays?
Measles CPE: 23

Results for CCOC(=O)c1cccc(Nc2nc(-c3cccnc3)nc3ccccc23)c1 ?
Measles CPE: 29*; cytoskel mod: -26

Results for Cc1nn(CC(=O)Nc2ccccn2)c(C)c1[N+](=O)[O-] ?
Measles CPE: 6; cytoskel mod: -52

Results for COc1ccc(-c2nc3c(n2O)CCCC3=O)cc1OC ?
Measles CPE: 89*; cytoskel mod: 0

What do the screens show for `CCN(CC)CCNC(=O)c1cc2c(=O)n(C)c3ccccc3c2n1C`?
Measles CPE: 41*; cytoskel mod: 9

What do the screens show for `O=C(CSc1nnnn1-c1ccc(O)cc1)Nc1ccc(N2CCOCC2)c(Cl)c1`?
Measles CPE: 22; cytoskel mod: 6

How did CC1(C)CC(=O)CC(=O)/C1=N\Nc1c(Cl)cc(Cl)cc1Cl do in these assays?
Measles CPE: 9

How did O=[N+]([O-])c1cccc(-n2nnnc2CN2CCCCCC2)c1 do in these assays?
Measles CPE: 33*; cytoskel mod: 16

What do the screens show for `CCOc1ccc(-n2cc(-c3ccccc3)c3c(SC(C)C(=O)OC)ncnc32)cc1` (stereo unspecified)?
Measles CPE: 19*

How did CCN(CC(=O)N1CCOCC1)S(=O)(=O)c1ccc(C)cc1 do in these assays?
Measles CPE: 17; cytoskel mod: -11

How did Cn1c(C(=O)N2COCC2(C)C)cc2c(=O)n3ccccc3nc21 do in these assays?
Measles CPE: 22*

How did Cc1nc(N2CCOCC2)c(C#N)c2c1COC(C)(C)C2 do in these assays?
Measles CPE: 1; cytoskel mod: 13

What do the screens show for `CCOCCCNC(=S)NCCCNc1nc2cc3c(cc2cc1C#N)OCO3`?
Measles CPE: 8; cytoskel mod: 7

Results for COc1cc(OC)c(NC(=O)Cn2cccc2)cc1Cl ?
Measles CPE: 36; cytoskel mod: 5

Results for Cn1c(NCc2ccccc2O)nc2ccccc21 ?
Measles CPE: 28*

Results for COc1cc(C2C(C(C)=O)=C(O)C(=O)N2CCc2c[nH]c3ccccc23)ccc1O (stereo unspecified) ?
Measles CPE: 14; cytoskel mod: -18

How did c1ccc(C2CC(c3ccccc3)n3c(nc4ccccc43)N2)cc1 (stereo unspecified) do in these assays?
Measles CPE: 3

Results for Cc1sc(NC(=O)CN2CCOCC2)nc1-c1ccc2c(c1)CCN2S(=O)(=O)c1ccccc1 ?
Measles CPE: 2; cytoskel mod: -11

How did O=C(c1ccc(CN2CCOCC2)cc1)N1CCN(Cc2ccccc2)CC1 do in these assays?
Measles CPE: 44*; cytoskel mod: -32

Results for COc1ccc(C(C)(C)C)cc1NC(=O)C1CC=CCC1C(=O)O (stereo unspecified) ?
Measles CPE: 15; cytoskel mod: -6

Results for CCCc1cc(=O)[nH]c(SCC(N)=O)n1 ?
Measles CPE: 28; cytoskel mod: 18

How did CCN(CC)S(=O)(=O)c1ccc(Cl)c(C(=O)Nc2ccc(Cl)cc2[N+](=O)[O-])c1 do in these assays?
Measles CPE: 5

What do the screens show for `O=C(C1CC1)N1CCN=C1SCc1ccccc1`?
Measles CPE: 41*

Results for CCOc1ccccc1C(=O)NCCC(=O)O ?
Measles CPE: 2; cytoskel mod: 100*

What do the screens show for `Cc1[nH]n(-c2ccccc2)c(=S)c1C=Nc1ccc([N+](=O)[O-])cc1`?
Measles CPE: 11

How did CC(=O)c1c(C)n(C)c2ccc(O)cc12 do in these assays?
Measles CPE: 39*; cytoskel mod: 0

How did Cc1ccc(C(=O)N/C(=C\c2cccs2)C(=O)NCc2ccncc2)cc1 do in these assays?
Measles CPE: 47*; cytoskel mod: -5

What do the screens show for `CN(C)c1[nH]c(=O)c(C#N)c2c1CCN2Cc1ccccc1`?
Measles CPE: 3; cytoskel mod: -20

How did O=C(Nc1nnc(-c2ccccc2Cl)o1)c1cc2cc([N+](=O)[O-])ccc2s1 do in these assays?
Measles CPE: 9

How did COC(=O)[C@H](Cc1ccccc1)NC(=O)O[C@H]1C(=O)c2ccc(OC)cc2O[C@@H]1c1ccc2c(c1)OCO2 do in these assays?
Measles CPE: 13

How did CCCOC(=O)c1ccc(NC(=O)C(CC)CC)cc1 do in these assays?
Measles CPE: 3

How did CCn1c(SCC(=O)Nc2cc(C)on2)nc2sc3c(c2c1=O)CCCC3 do in these assays?
Measles CPE: 14; cytoskel mod: -12

What do the screens show for `COc1ccc(C(C)(C)C)cc1NC(=O)C1C2C=CC(C2)C1C(=O)O` (stereo unspecified)?
Measles CPE: 34*; cytoskel mod: -23

What do the screens show for `Cn1c(-c2ccc(N)cc2)nc2ccccc21`?
Measles CPE: 22*; cytoskel mod: -11

Results for Cc1cc(C)nc(NS(=O)(=O)c2ccc(N/C=C/C(=O)c3ccc(Cl)c(Cl)c3)cc2)n1 ?
Measles CPE: 44*

Results for CC(=O)N1CCc2cc(S(=O)(=O)NCCCN3CCN(Cc4ccccc4)CC3)ccc21 ?
Measles CPE: 17; cytoskel mod: 3

How did NNc1nc2c(F)cc(F)cc2s1 do in these assays?
Measles CPE: 4

What do the screens show for `Cc1ccc(NC(=O)COC(=O)C2(c3ccc(Cl)cc3)CCCC2)cc1`?
Measles CPE: 8

What do the screens show for `CCn1c(C(=O)N2CCc3ccccc3C2)cc2oc3ccccc3c21`?
Measles CPE: 23; cytoskel mod: 14

Results for Nc1c2c(nc3ccc(Br)cc13)N(c1ccccc1)CC2 ?
Measles CPE: 13; cytoskel mod: -6

Results for C=CCOc1ccc(C=Nc2ccc(Cl)cc2)c(O)c1 ?
Measles CPE: 6

How did Cc1ccc(C(=O)Nc2ccc3c(c2)OCO3)cc1 do in these assays?
Measles CPE: 4; cytoskel mod: -3

From PubChem BioAssay
